# Data from the supplement of paper PMC8728848.
# Only a selection was taken, and the strongest signals are over-represented in it overall.
# B1: R2-fiber (Pseudomonas aeruginosa), Q9S576 (protein)
# chain: HHHHHHKVAKDLVVSLAYQVRTEDGVLVDESPVSAPLDYLHGHGSLISGLETALEGHEVGDKFDVAVGANDAYGQYDENLVQRVPKDVFMGVDELQVGMRFLAETDQGPVPVEITAVEDDHVVVDGNHMLAGQNLKFNVEVVAIREATEEELAHGHVHGAHDHHHDHDHDGCCGGHGHDHGHEHGGEGCCGGKGNGGCGCHENLYFQGVTAGMALAATDIPGLDASKLVSGVLAEQRLPVFARGLATAVSNSSDPNTATVPLMLTNHANGPVAGRYFYIQSMFYPDQNGNASQIATSYNATSEMYVRVSYAANPSIREWLPWQRCDIGGSFTKEADGELPGGVNLDSMVTSGWWSQSFTAQAASGANYPIVRAGLLHVYAASSNFIYQTYQAYDGESFYFRCRHSNTWFPWRRMWHGGDFNPSDYLLKSGFYWNALPGKPATFPPSAHNHDVGQLTSGILPLARGGVGSNTAAGARSTIGAGVPATASLGASGWWRDNDTGLIRQWGQVTCPADADASITFPIPFPTLCLGGYANQTSAFHPGTDASTGFRGATTTTAVIRNGYFAQAVLSWEAFGR
# How the values were obtained:
# Test in all cases: glycan array binding signal (z-score within array); higher = stronger binding
# Conditions in all cases: glycan notation: IUPAC condensed, linker removed
# [1] = biological target: Fuc(a1-2)Gal(b1-3)GalNAc(a1-3)[Fuc(a1-2)]Gal(b1-4)GlcNAc
# In short: (§1)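 Glycan array binding is given as a within-array Z-score, which can be read as non-binding when negative. The arrays, 3228 of them, came from the Consortium for Functional Glycomics database and were retained only where the protein sequence was available. Z-scores were averaged across arrays of the same protein sequence at different concentrations or buffers and across linkers.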
# Fuc(a1-2)Gal(b1-4)GlcNAc = biological target: Fuc(a1-2)Gal(b1-4)GlcNAc
# In short: as §1
# [2] = biological target: Fuc(a1-2)Gal(b1-4)GlcNAc(b1-3)Gal(b1-4)GlcNAc(b1-2)Man(a1-3)[Fuc(a1-2)Gal(b1-4)GlcNAc(b1-3)Gal(b1-4)GlcNAc(b1-2)Man(a1-6)]Man(b1-4)GlcNAc(b1-4)GlcNAc
# In short: as §1
# [3] = biological target: Fuc(a1-2)Gal(b1-4)GlcNAc(b1-6)GalNAc
# In short: as §1
# [4] = biological target: Fuc(a1-2)Gal(b1-4)[Fuc(a1-3)]GlcNAc(b1-3)[Neu5Ac(a2-6)Gal(b1-4)GlcNAc(b1-6)]Gal(b1-4)Glc
# In short: as §1
# [5] = biological target: Fuc(a1-2)[Gal(a1-3)]Gal(b1-4)GlcNAc(b1-3)[Fuc(a1-2)[Gal(a1-3)]Gal(b1-4)GlcNAc(b1-6)]GalNAc
# In short: as §1
# [6] = biological target: Fuc(a1-2)[GalNAc(a1-3)]Gal(b1-3)GlcNAc(b1-2)Man(a1-3)[Fuc(a1-2)[GalNAc(a1-3)]Gal(b1-3)GlcNAc(b1-2)Man(a1-6)]Man(b1-4)GlcNAc(b1-4)[Fuc(a1-6)]GlcNAc
# In short: as §1
# [7] = biological target: Fuc(a1-2)[GalNAc(a1-3)]Gal(b1-4)[Fuc(a1-3)]GlcNAc(b1-3)GalNAc
# In short: as §1
# [8] = biological target: Fuc(a1-3)[Gal(b1-4)]GlcNAc(b1-6)GalNAc
# In short: as §1
# Gal(a1-3)Gal = biological target: Gal(a1-3)Gal
# In short: as §1
# [9] = biological target: Gal(a1-3)Gal(b1-3)GlcNAc(b1-6)GalNAc
# In short: as §1
# Gal(a1-3)Gal(b1-4)Glc = biological target: Gal(a1-3)Gal(b1-4)Glc
# In short: as §1
# Gal(b1-3)Gal(b1-4)GlcNAc = biological target: Gal(b1-3)Gal(b1-4)GlcNAc
# In short: as §1
# Gal(b1-3)GalNAc = biological target: Gal(b1-3)GalNAc
# In short: as §1
# [10] = biological target: Gal(b1-3)GlcNAc(b1-3)Gal(b1-4)GlcNAc(b1-6)[Gal(b1-3)GlcNAc(b1-3)]Gal(b1-4)Glc
# In short: as §1
# [11] = biological target: Gal(b1-3)GlcNAc(b1-3)Gal(b1-4)[Fuc(a1-3)]GlcNAc
# In short: as §1
# [12] = biological target: Gal(b1-3)[Fuc(a1-4)]GlcNAc(b1-2)Man
# In short: as §1
# [13] = biological target: Gal(b1-3)[Fuc(a1-4)]GlcNAc(b1-3)Gal(b1-4)[Fuc(a1-3)]GlcNAc
# In short: as §1
# [14] = biological target: Gal(b1-4)GlcNAc(b1-3)Gal(b1-4)GlcNAc(b1-2)[Gal(b1-4)GlcNAc(b1-3)Gal(b1-4)GlcNAc(b1-6)]Man(a1-6)[Gal(b1-4)GlcNAc(b1-3)Gal(b1-4)GlcNAc(b1-2)Man(a1-3)]Man(b1-4)GlcNAc(b1-4)GlcNAc
# In short: as §1
# [15] = biological target: Gal(b1-4)GlcNAc(b1-3)Gal(b1-4)GlcNAc(b1-3)Gal(b1-4)GlcNAc
# In short: as §1
# [16] = biological target: Gal(b1-4)GlcNAc(b1-3)GalNAc
# In short: as §1
# Gal3S(b1-4)Glc = biological target: Gal3S(b1-4)Glc
# In short: as §1
# [17] = biological target: Gal3S(b1-4)[Fuc(a1-3)]Glc6S
# In short: as §1
# GalNAc3S(b1-4)GlcNAc = biological target: GalNAc3S(b1-4)GlcNAc
# In short: as §1
# [18] = biological target: GlcNAc(b1-2)[GlcNAc(b1-6)]Man(a1-6)[GlcNAc(b1-2)Man(a1-3)]Man(b1-4)GlcNAc(b1-4)[Fuc(a1-6)]GlcNAc
# In short: as §1
# [19] = biological target: GlcNAc(b1-3)Gal(b1-4)GlcNAc
# In short: as §1
# [20] = biological target: GlcNAc(b1-3)Gal(b1-4)GlcNAc(b1-2)Man(a1-3)[GlcNAc(b1-3)Gal(b1-4)GlcNAc(b1-2)Man(a1-6)]Man(b1-4)GlcNAc(b1-4)GlcNAc
# In short: as §1
# [21] = biological target: GlcNAc(b1-3)Gal(b1-4)GlcNAc(b1-3)Gal(b1-4)GlcNAc
# In short: as §1
# [22] = biological target: GlcNAc(b1-3)Gal(b1-4)GlcNAc(b1-6)[Gal(b1-3)]GalNAc
# In short: as §1
# [23] = biological target: GlcNAc(b1-3)[GlcNAc(b1-6)]GalNAc
# In short: as §1
# [24] = biological target: GlcNAc(b1-4)GlcNAc(b1-4)GlcNAc(b1-4)GlcNAc(b1-4)GlcNAc(b1-4)GlcNAc
# In short: as §1
# [25] = biological target: GlcNAc6S(b1-3)Gal(b1-4)GlcNAc
# In short: as §1
# [26] = biological target: Man(a1-2)Man(a1-3)[Man(a1-2)Man(a1-6)]Man(a1-6)[Man(a1-2)Man(a1-2)Man(a1-3)]Man
# In short: as §1
# [27] = biological target: Man(a1-3)[Man(a1-6)]Man(b1-4)GlcNAc(b1-4)[Fuc(a1-6)]GlcNAc
# In short: as §1
# Neu5Ac(a2-3)Gal = biological target: Neu5Ac(a2-3)Gal
# In short: as §1
# [28] = biological target: Neu5Ac(a2-3)Gal(b1-3)GalNAc
# In short: as §1
# [29] = biological target: Neu5Ac(a2-3)Gal(b1-4)GlcNAc(b1-2)Man(a1-3)[Neu5Ac(a2-3)Gal(b1-4)GlcNAc(b1-2)Man(a1-6)]Man(b1-4)GlcNAc(b1-4)[Fuc(a1-6)]GlcNAc
# In short: as §1
# [30] = biological target: Neu5Ac(a2-3)Gal(b1-4)GlcNAc(b1-3)Gal(b1-4)GlcNAc(b1-3)[Neu5Ac(a2-3)Gal(b1-4)GlcNAc(b1-3)Gal(b1-4)GlcNAc(b1-6)]GalNAc
# In short: as §1
# [31] = biological target: Neu5Ac(a2-3)Gal6S(b1-4)[Fuc(a1-3)]GlcNAc
# In short: as §1
# [32] = biological target: Neu5Ac(a2-3)[GalNAc(b1-4)]Gal(b1-4)GlcNAc
# In short: as §1
# [33] = biological target: Neu5Ac(a2-6)Gal(b1-4)GlcNAc
# In short: as §1
# [34] = biological target: Neu5Ac(a2-6)Gal(b1-4)GlcNAc(b1-6)[Gal(b1-3)GlcNAc(b1-3)]Gal(b1-4)Glc
# In short: as §1
# [35] = biological target: Neu5Ac(a2-8)Neu5Ac(a2-8)Neu5Ac(a2-8)Neu5Ac(a2-3)[GalNAc(b1-4)]Gal(b1-4)Glc
# In short: as §1
# [36] = biological target: Neu5Ac9Ac(a2-3)Gal(b1-4)GlcNAc
# In short: as §1
# [37] = biological target: Neu5Gc(a2-3)Gal(b1-3)GlcNAc
# In short: as §1
binder,measurement,setting,value
B1,glycan array binding signal (z-score),[1],2.11
same,glycan array binding signal (z-score),Fuc(a1-2)Gal(b1-4)GlcNAc,0.297
same,glycan array binding signal (z-score),[2],-1.36
same,glycan array binding signal (z-score),[3],-0.579
same,glycan array binding signal (z-score),[4],-0.021
same,glycan array binding signal (z-score),[5],2.68
same,glycan array binding signal (z-score),[6],-0.288
same,glycan array binding signal (z-score),[7],3.46
same,glycan array binding signal (z-score),[8],2.09
same,glycan array binding signal (z-score),Gal(a1-3)Gal,0.366
same,glycan array binding signal (z-score),[9],0.045
same,glycan array binding signal (z-score),Gal(a1-3)Gal(b1-4)Glc,-0.505
same,glycan array binding signal (z-score),Gal(b1-3)Gal(b1-4)GlcNAc,-0.114
same,glycan array binding signal (z-score),Gal(b1-3)GalNAc,-0.235
same,glycan array binding signal (z-score),[10],0.141
same,glycan array binding signal (z-score),[11],0.162
same,glycan array binding signal (z-score),[12],-0.063
same,glycan array binding signal (z-score),[13],2.1
same,glycan array binding signal (z-score),[14],2.06
same,glycan array binding signal (z-score),[15],0.018
same,glycan array binding signal (z-score),[16],-1.43
same,glycan array binding signal (z-score),Gal3S(b1-4)Glc,-0.16
same,glycan array binding signal (z-score),[17],0.853
same,glycan array binding signal (z-score),GalNAc3S(b1-4)GlcNAc,-0.587
same,glycan array binding signal (z-score),[18],14.6
same,glycan array binding signal (z-score),[19],-0.499
same,glycan array binding signal (z-score),[20],0.012
same,glycan array binding signal (z-score),[21],0.586
same,glycan array binding signal (z-score),[22],0.122
same,glycan array binding signal (z-score),[23],0.283
same,glycan array binding signal (z-score),[24],-0.525
same,glycan array binding signal (z-score),[25],-0.144
same,glycan array binding signal (z-score),[26],-0.717
same,glycan array binding signal (z-score),[27],-0.775
same,glycan array binding signal (z-score),Neu5Ac(a2-3)Gal,2.35
same,glycan array binding signal (z-score),[28],-0.092
same,glycan array binding signal (z-score),[29],5.23
same,glycan array binding signal (z-score),[30],-0.406
same,glycan array binding signal (z-score),[31],5.49
same,glycan array binding signal (z-score),[32],-0.151
same,glycan array binding signal (z-score),[33],3
same,glycan array binding signal (z-score),[34],0.031
same,glycan array binding signal (z-score),[35],0.115
same,glycan array binding signal (z-score),[36],-1.16
same,glycan array binding signal (z-score),[37],-0.167
